Screens: PubChem, Broad Institute
The sample as a whole holds a higher share of hits than the screen did.
PD-1 reverse act: activators reversing PD-1 mediated T-cell inhibition, primary screen, luminescence, primary human CD4 T cells, PD-L1 beads | AID 2316, 2010 | CellTiter-Glo 96 h | activation, % (no concentration beside the values) | 29,000 tested, under 10 active; call rule not given here;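 note: 0% = median vehicle wells and 100% = positive control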
STK33 inh: STK33 kinase inhibitors, primary screen, biochemical, luminescence, ADP-Glo, MBP substrate; Serine/threonine-protein kinase 33 (Homo sapiens), Q9BYT3; inhibition, % at 12.5 µM; 0.44% of 27,000 active; in the data active = inhibition above about 20%; inconclusive = no clear call, values can overlap the other calls
Target sequence (Q9BYT3 whole entry, looked up): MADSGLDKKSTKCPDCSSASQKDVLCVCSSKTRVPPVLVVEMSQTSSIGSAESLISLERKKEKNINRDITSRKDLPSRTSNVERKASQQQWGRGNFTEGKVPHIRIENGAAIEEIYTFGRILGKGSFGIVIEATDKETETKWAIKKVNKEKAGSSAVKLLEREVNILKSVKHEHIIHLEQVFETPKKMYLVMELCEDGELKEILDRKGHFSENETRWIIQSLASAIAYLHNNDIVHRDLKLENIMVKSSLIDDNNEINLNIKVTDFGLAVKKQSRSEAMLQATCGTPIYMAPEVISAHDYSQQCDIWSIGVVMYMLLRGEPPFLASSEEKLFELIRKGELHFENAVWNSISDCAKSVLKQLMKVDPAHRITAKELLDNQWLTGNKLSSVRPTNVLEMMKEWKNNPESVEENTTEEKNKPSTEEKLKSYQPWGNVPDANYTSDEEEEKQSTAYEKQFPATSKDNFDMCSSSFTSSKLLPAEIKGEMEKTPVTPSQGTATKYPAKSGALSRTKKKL
NOMO-1 viab: NOMO-1 AML cell viability reduction, primary screen, STK33 inhibitor project, CellTiter-Glo luminescence. 7.5% of 37,000 active. inhibition, % (concentration not given with the values). AID 2330, 2010. NOMO-1 AML viability, 72 h; in the data active = inhibition above about 80%; inconclusive = no clear call, values can overlap the other calls
Starred values were filed as active, the others as inactive; ? = inconclusive; . = no result given.

SMILES | PD-1 reverse act | STK33 inh | NOMO-1 viab
C=C1C(=O)O[C@@H]2/C=C(/C)CC/C=C(/C)C[C@@H](OC(=O)/C(=C/CO)CO)C12 (stereo partly drawn) | -7 | -1 | 119*
CC(=O)CC(c1ccc(Br)cc1)c1c(O)c2ccccc2oc1=O (stereo not drawn) | . | -1 | -15
Cc1cccc(N2C(=O)NC(=O)C(CCc3ccncc3)(CCc3ccncc3)C2=O)c1 | 2 | -1 | 3
C/C1=C/[C@@H](C)C/C=C/[C@H]2[C@@H]3O[C@]3(C)[C@@H](C)[C@H]3[C@H](Cc4c[nH]c5ccccc45)NC(=O)[C@]32C(=O)/C=C\C(=O)[C@@H]1O | . | 5 | .
O=C1NC(=O)N(c2ccccc2)C(=O)/C1=C/c1ccco1 | -3 | . | 136*
CC(/C=C/[C@@]1(C)[C@H](C)CCC(=O)[C@@H]1C)=C\Cc1c(O)c(Cl)c(C)c(C=O)c1O | -5 | -2 | 112*
C[C@@H]1CN([C@@H](C)CO)C(=O)CCCn2cc(nn2)CO[C@@H]1CN(C)C(=O)Oc1ccc2ccccc2c1 | . | 3 | .
C=C(CO)C(=O)O[C@H]1C/C(C)=C\CC/C(CO)=C\[C@H]2OC(=O)C(=C)[C@H]12 | -18 | -4 | 122*
CC(C)N1C(=O)c2ccccc2NS1(=O)=O | . | 2 | 3
C=C(CO)C(=O)O[C@H]1CC(=C)[C@@H]2C[C@H](O)C(=C)[C@@H]2[C@H]2OC(=O)C(=C)[C@@H]21 | -4 | 5 | 121*
CN[C@@H]1C[C@@]2(C)O[C@@H]([C@@H]1OC)n1c3ccccc3c3c4c(c5c6ccccc6n2c5c31)C(=O)NC4 | . | 131* | 114*
CNc1ccccc1C(=O)O | . | 0 | 2
O=C(Cn1cc(C(=O)c2ccccc2)c2ccccc21)Nc1ccc(F)cc1 | 0 | -2 | 49
COc1ccc(CC2(CCc3ccncc3)C(=O)NC(=O)N(c3cccc(C)c3)C2=O)c(OC)c1 (stereo not drawn) | . | 0 | 17
Nc1ncnc2nc(SCc3nc4ccc(I)cc4c(=O)n3-c3ccccc3)[nH]c12 | 0 | -1 | 3
CNC(C)[C@H](O)c1ccccc1 (stereo partly drawn) | . | -8 | 2
CO[C@H]1[C@H](O)[C@@H](O[C@H]2CC[C@]3(C=O)C4CC[C@]5(C)[C@@H](C6=CC(=O)OC6)CC[C@]5(O)C4CC[C@@H]3C2)O[C@@H](C)[C@@H]1O (stereo partly drawn) | . | 2 | 112*
O=c1cc(O)c2ccccc2o1 | 1 | -5 | 7
COc1cc(C)c(Oc2cc(C)cc(O)c2)c(O)c1 | 2 | 2 | -4
NC1=C(C(=O)OCc2ccccc2)C2(C(=O)Nc3ccc(Br)cc32)C2=C(O1)C(=O)CCC2 (stereo not drawn) | -2 | . | 45
CN1CC(C(=O)N[C@]2(C)O[C@@]3(O)[C@@H]4CCCN4C(=O)[C@H](Cc4ccccc4)N3C2=O)C=C2c3cccc4[nH]cc(c34)C[C@H]21 (stereo partly drawn) | 0 | 9 | 14
CCc1cccc(CC)c1N(COC)C(=O)CCl | . | 0 | 50
C[C@@H]1O[C@@H](OC2CCC3(C)C4CCC5(C)C(C6=CC(=O)OC6)CCC5(O)C4CC[C@H]3C2)[C@H](O)[C@H](O)[C@H]1O (stereo partly drawn) | -16 | -2 | 109*
Cc1ccc(NC(=O)c2cccc(OC(=O)N(C)c3ccccc3)c2)cc1C | -1 | . | 20
COC(=O)NC(=S)Nc1ccccc1NC(=S)NC(=O)OC | . | 1 | -1
SMILES | PD-1 reverse act | STK33 inh | NOMO-1 viab
C=C(C)[C@@]12O[C@@H]1[C@@]1(C)C(=C[C@H]2O)CC[C@@H](O)[C@@H]1C | 0 | -1 | 19
CC1(C)C(C(=O)Nc2ccccc2C(F)(F)F)C1(C)C | -1 | -1 | 8
CN1C2C[C@H](OC(=O)[C@H](CO)c3ccccc3)C[C@H]1[C@@H](O)C2 | . | 2 | -3
CC(C)(C)c1nc2ccccc2c(=O)n1-c1ccc(F)cc1F | -1 | . | 9
c1ccc2c(c1)cc1ccc3cccc4ccc2c1c34 | . | 4 | 28
NCC(CS(=O)(=O)O)c1ccc(Cl)cc1 (stereo not drawn) | . | 1 | -5
CCCCSP(=O)(SCCCC)SCCCC | . | -2 | -12
COC(=O)C12CC3CC(C(C)O)C1N(CCc1c2[nH]c2cc(OC)ccc12)C3 (stereo not drawn) | . | -1 | .
